Experimental data as given in PubChem BioAssay AID1233 (SRMLSC, 2008).
Potency and affinity values are given separately. Activity calls are given as the source filed them.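 Rule for the calls: active = a dose-response curve fit returns a half-maximal inhibitory concentration, extrapolated values included; inactive = the fit returns no such concentration.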

These molecules were tested against HMG-CoA reductase [Enterococcus faecalis] (UniProt Q9FD70) (assay: inhibitors of E. faecalis class II HMGR, confirmation, biochemical, Enterococcus faecalis (AID 1233)). Details: purified E. faecalis HMGR, NADPH absorbance 340 nm kinetics; series mostly up to 100 µM.

outcome, inactive:
CCCC(=O)NC(=S)Nc1ccc(Cl)cn1
COc1ccc(N2CC(C(=O)NCCc3ccc(OC)c(OC)c3)CC2=O)cc1 (stereo not drawn)
CCOc1ccc(CN2CCN(Cc3cc4ccccc4[nH]3)CC2CCO)cc1 (stereo not drawn)
COc1ccc(Cl)cc1NC(=O)CN(c1ccccc1)S(=O)(=O)N(C)C
CC(C)OCP(=O)(c1ccccc1)c1ccccc1
O=C(NCCCN1CCOCC1)c1cn(-c2ccccc2)nc1-c1cccs1
CS(=O)(=O)N(CC(N)=O)c1cccc(Br)c1
O=C(O)c1cc(N/N=C/C(Cl)=C/c2ccccc2)ccc1Cl
CN(CCO)c1cc(NCCCN2CCC(Cc3ccccc3)CC2)c2nonc2c1[N+](=O)[O-]
CCN(Cc1ccncc1)Cc1c(O)ccc2cc(Br)ccc12
CCC(=O)N/N=C(\C)CC(=O)Nc1ccccc1-c1ccccc1
COc1ccc(C)cc1NC(=O)COC(=O)C1CCN(C(=O)c2ccc(Cl)cc2)CC1
O=C(CN1CCN(c2ncc(C(F)(F)F)cc2Cl)CC1)NC(=O)NCc1ccccc1
CCCCn1c(=O)c2ccccc2c2ccccc2c1=O
Cc1nc(Nc2nc3ccccc3o2)nc2c1CCC2
Cc1cccc(/C=N/NC(=O)c2cc(-c3cccnc3)nc3c2c(C)nn3-c2ccccc2)c1
O=[N+]([O-])c1ccc(N/N=C/c2ccc(O)c(O)c2O)c(S(=O)(=O)N2CCOCC2)c1
COc1ccccc1Sc1ccccc1/C=N/NC(N)=O
N#Cc1c2c(c(-c3ccccc3Cl)[nH]c1=S)CCCC2
COc1ccccc1C(=O)NCC(=O)NC1CCCc2ccccc21 (stereo not drawn)
O=C(COC(=O)CCS(=O)(=O)c1ccc(Cl)cc1)NCCc1ccccc1
O=C(Cc1ccccc1)Nc1ccccc1CO
COC(=O)C1C(c2ccc(N(C)C)cc2)C(C(=O)OC)S(=O)(=O)CS1(=O)=O (stereo not drawn)
N#CC(C#N)=Cc1cc2ccccc2nc1N1CCOCC1
Cc1cccc(C)c1N1CCN(C(=O)N2CCCCC2)CC1
Cc1ccc(NC(=O)c2cc(S(=O)(=O)NCCC3=CCCCC3)ccc2F)cc1
O=C(Nc1cccc(S(=O)(=O)N2CCCCCC2)c1)c1ccc2ccccc2n1
Cc1cccc(N/N=C(\C#N)S(=O)(=O)C(C)(C)C)c1
CCOC(=O)c1cnn(-c2nc(-c3ccccc3)cs2)c1C(F)(F)F
Cc1ccc(S(=O)(=O)N2CCCCC2)cc1C(=O)N1CCN(c2ccccn2)CC1
O=[N+]([O-])c1ccc(N2CCCCC2)c(-c2nn[nH]n2)c1
Cc1ccc(-c2cc(C(=O)NCc3ccc4c(c3)OCO4)[nH]n2)c(O)c1C
O=C(Nc1ccncc1)c1ccc(C(=O)Nc2ccncc2)cc1
COC(=O)CSc1ncc(C#N)c(N)n1
COC(=O)[C@@]1(Cc2ccc(OC)cc2)[C@H]2c3cc(C(=O)N(C)C)n(CCc4ccc(OC)c(Br)c4)c3C[C@H]2CN1C(=O)c1ccccc1
Cc1ccc(S(=O)(=O)ON2C(=O)c3ccccc3C2=O)c(C)c1
CN(C(=O)COc1ncnc2c1cnn2-c1ccccc1)C1CCCCC1
Cc1ccsc1C(=O)C1CCCN(Cc2cc(F)ccc2-n2cccn2)C1 (stereo not drawn)
